From PubChem BioAssay (NCATS)
Records with an inconclusive call do not appear. Calls of active or inactive are those of the source. Calls come from the whole dose curve; as a rule, active = well fitted curve in the direction sought with a large enough effect; inconclusive = small, poorly fitted or top-dose-only effect, or another doubt; inactive = no such curve, though single readings can be large; an effect the other way counts as inactive or inconclusive. Numbered stars: 1 amine (or outer) side, 2 acyl side, 3 side chain; on linkers, the order of the positions; unused ones are H or OH. Square brackets hold non-standard residues; d marks the D form. Peptide text beside a SMILES is read from it. * marks the point of attachment. ξ: configuration not given here. X4 = O=C(C1CC2(c3ccc(O)cc3)c3ccccc3NC2N1[*:1])[*:2]; ξW = NC(Cc1c[nH]c2ccccc12)C(=O)O; ξY = NC(Cc1ccc(O)cc1)C(=O)O; Octanoyl = CCCCCCCC(=O)*

Tests used:
[1] = OV-SAHO Cancer Cell Toxicity qHTS against the NCATS CANVASS Library (AID 1347348); note: nearly all actives have a fitted effect of over 55% in size; note: potency is the fitted concentration of half-maximal effect; for activity change, negative = cytotoxicity: series mostly up to about 38 µM; % is set by controls: 0 for no effect and ±100 for the full control effect
Procedure, shortened: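 Bortezomib titration and single-dose wells served as plate controls. Test compounds, 11 points, acted on 1000 cells/well for 72 h at 37 degrees C; CellTiter-Glo luminescence quantified remaining viable cells.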

[2] = qHTS for ATAD5 Agonist screened against the NCATS CANVASS Library (AID 1347367);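 note: luciferase reporter driven by ATAD5 which rises upon DNA damage; 0% is about no effect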
Procedure, shortened: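 Step one plated reporter cells and let them acclimate 5hr. Step two pinned compounds with MMS as positive and 0.46% DMSO as negative control. After 16hr incubation, fluorescence viability then luminescence were read.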

[3] = qHTS for Antimalaria activity screened against the NCATS CANVASS Library (AID 1347380); note: nearly all actives have a fitted effect of over 40% in size; note: potency is the fitted concentration of half-maximal effect;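 for activity change, negative = inhibition: Plasmodium falciparum strain Dd2 asexual parasites grown in red blood cells; series mostly up to about 29 µM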
Procedure, shortened: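 Compounds are titrated over 11 concentrations onto Dd2 parasite cultures (0.3% parasitemia, 2.5% hematocrit). Growth over 72 h at 37C in low oxygen is measured as SYBR Green DNA fluorescence after lysis.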

[4] = qHTS for activators of Nrf2/ARE signaling pathway screened against the NCATS CANVASS Library (AID 1347391); note: nearly all actives have a fitted effect of over 60% in size; note: potency is the fitted concentration of half-maximal effect; for activation: 0% is about no effect
Procedure, shortened: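 Beta-lactamase reporter signal, read as 460 and 530 nm emission under 405 nm excitation after 2 h CCF4 loading, reflected ARE activation in HepG2 cells treated 16 h with an 11-point series.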

[5] = Redox Reaction Profiling qHTS: Assay Interference Panel against the NCATS CANVASS Library (AID 1347401); note: potency is the fitted concentration of half-maximal effect;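 for activation (redox signal): 100% = activation by 2 µM chloranil control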
Procedure, shortened: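 Fluorescence read-out (525 nm excitation, 598 nm emission) at time zero and after 15 min in the dark tracked resorufin formation. Mix: 5 uM resazurin, 200 uM DTT, HEPES pH 7.3 buffer with NaCl.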

[6] = HPAF-II 24hr Apoptosis Induction qHTS against the NCATS CANVASS Library (AID 1347356); note: 0% is about no effect
Procedure, shortened: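 Cells seeded at 500 per well, then compounds pin-transferred in an 11-point concentration series. After 24 hours at 37 degrees C, Caspase-Glo 3/7 was added and luminescence measured following 15 min at room temperature.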

[7] = HPAF-II 18hr Apoptosis Induction qHTS against the NCATS CANVASS Library (AID 1347360); note: 0% is about no effect
Procedure, shortened: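 Apoptosis was scored as caspase-3/7 activity in HPAF-II pancreatic cancer cells treated 18 hours with an 11-point concentration series.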

[8] = qHTS for inhibitors of Wild type Zika virus screened against the NCATS CANVASS Library (AID 1347396); note: potency is the fitted concentration of half-maximal effect;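 for activity change, negative = antiviral: ATP luminescence of surviving cells so rescue from viral cell killing; series mostly up to about 46 µM; % is set by controls: 0 for no effect and ±100 for the full control effect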
Procedure, shortened: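 Vero 766 cells, 1000/well, o/n attach; cpds pin-transferred (11-pt qHTS); WT Zika added; 72 h, 37C, 5% CO2; CellTiter Glo lumi. Uninfected + vehicle = 100% inhibition.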

[9] = qHTS for activators of dead-cell proteases activity screened against the NCATS CANVASS Library (AID 1347392);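 note: luminescence from protease leaking out of membrane-damaged cells cleaving impermeant substrate; 0% is about no effect; rising signal means more cytotoxicity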
Procedure, shortened: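 HepG2, 2000 cells/well, 18 h attach; cpd 11-pt, 5 h 37C 5% CO2; CytoTox-Glo (AAF-aminoluciferin) 15 min RT; luminescence read.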

CCCCCCCCCCCCCCC[C@H](O)C[C@@H](O)C[C@@H](O)C[C@@H](O)C[C@@H](O)C[C@H]1CC=CC(=O)O1
inactive: Potency [2] | Potency [4] | Potency [5]
active: Potency [1] 1.49 µM | Potency [3] 3.75 µM

CC[C@H](C)[C@H](NC(=O)C(Cc1ccc(O)cc1)NC(=O)C(Cc1c[nH]c2ccccc12)NC(=O)[C@H](C)N)C(=O)N1C(C(=O)NC(Cc2ccc(O)cc2)C(=O)O)CC2(c3ccc(O)cc3)c3ccccc3NC12 (some centres undefined) (H-A[ξW][ξY]I[X4][ξY]-OH)
inactive: Potency [1] | outcome [6] | Potency [7] | Potency [3] | Potency [4] | Potency [8]

Cc1cc(O)cc2oc(C[C@H](C)O)cc(=O)c12
inactive: Potency [1] | Potency [7] | Potency [2] | Potency [3] | Potency [4] | Potency [9] | Potency [8] | Potency [5]

O=C(O)[C@@]12CO[C@@]3(O)C4CCN(CC[C@H]31)[C@H]4c1c2[nH]c2ccccc12
inactive: Potency [1] | outcome [6] | Potency [7] | Potency [4] | Potency [8]

CC1(C)[C@H](Br)CC[C@]23C[C@]4(C)C(=O)CC12C[C@H]34
inactive: Potency [1] | outcome [6] | Potency [2] | Potency [4] | Potency [9] | Potency [8] | Potency [5]

CN1CC[C@]2(c3cccc4c3N[C@@H]3N(C)CC[C@]43[C@@]34CCN(C)[C@@H]3Nc3c([C@]56CCN(C)[C@H]5Nc5ccccc56)cccc34)c3ccccc3N[C@H]12
inactive: outcome [6] | Potency [2] | Potency [4]
active: Potency [1] 3.75 µM

COc1cc(O)c2c3c(c(O)cc(C)c13)C(=O)OC2
inactive: Potency [1] | Potency [3] | Potency [9] | Potency [8]

C[C@@H]1C[C@H]2C[C@]3(CCCCN3C)[C@@H]3C[C@H]2[C@H](C1)N(C)C3
inactive: Potency [1] | Potency [7] | Potency [2] | Potency [9] | Potency [8]

COc1ccc(CCCc2cc(O)c(OC)c(O)c2)c(O)c1O
active: Potency [5] 21.5 µM
inactive: Potency [1] | outcome [6] | Potency [7] | Potency [2] | Potency [8]

C1=C2CCCN[C@@H]2[C@@H]2CCN3CCCC[C@@H]3[C@H](C1)C2
inactive: Potency [1] | outcome [6] | Potency [4] | Potency [8] | Potency [5]

CCC[C@@H](C)/C=C(\C)[C@H](O)[C@H](C)/C=C/CC[C@@H](O)[C@H](C)[C@H](O)[C@H](C)[C@H](O)[C@H](C)[C@H]1O[C@H]([C@H](C)C(=O)O)CC[C@@H]1C
active: Potency [1] 3.34 µM | Potency [3] 5.94 µM
inactive: Potency [2] | Potency [5]

COc1ccc2oc3c(OC)c(OC)c(OC)c(OC)c3c(=O)c2c1
inactive: activity change, negative = cytotoxicity [1] -19.6% [at 7.64 µM] | caspase activation [7] 4.09% [at 9.19 µM] | activation [2] 0.941% [at 9.19 µM] | activity change, negative = inhibition [3] -46.5% [at 5.73 µM] | activation [4] 5.78% [at 9.19 µM] | activity change, negative = antiviral [8] -12.7% [at 9.14 µM] | activation (redox signal) [5] -9.99% [at 11.4 µM]

C=CC(=C)CC[C@]1(C)[C@H]2C[C@H](OC(=O)C(C)CC)C=C3[C@H](OC(C)=O)O[C@H](OC(C)=O)[C@@]32[C@H](OC)C[C@@H]1C (some centres undefined)
inactive: Potency [2] | Potency [4] | Potency [5]
active: Potency [1] 2.73 µM | Potency [3] 0.545 µM | Potency [8] 6.76 µM

C=C1C(=O)C[C@H]2C[C@@H]1[C@]2(C)CCC=C(C)C
inactive: Potency [1] | Potency [7] | Potency [9] | Potency [8] | Potency [5]
active: Potency [4] 16.6 µM

O=C(O)CC1OCc2c(O)cccc21 (centres undefined)
inactive: Potency [1] | outcome [6] | Potency [7] | Potency [2] | Potency [3] | Potency [4] | Potency [9] | Potency [8]

CCCCCCCC(=O)N[C@@H](CC(C)C)C(=O)N[C@H](C=O)CCC(=O)O (Octanoyl-Leu-Glu-aldehyde)
inactive: Potency [1] | Potency [4] | Potency [9] | Potency [8] | Potency [5]

O=C(O)[C@@]12COC3(O)C1CCN1CC[C@H]3[C@@H]1c1c2[nH]c2ccccc12
inactive: Potency [1] | outcome [6] | Potency [7] | Potency [2] | Potency [3] | Potency [4] | Potency [9] | Potency [8]
